From PubChem
TAG inh = inhibitors of triacylglycerol accumulation, primary screen, cell-based, uHTS, fluorescence, H9c2 | H9c2 cells, Nile Red lipid (TAG) fluorescence; cells loaded with 200 µM oleic acid | inhibition, % at 12.5 µM | hit rate 0.66% among 230,000;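 active = pattern-corrected inhibition of lipid staining of at least 50% with the nuclear-stain viability signal not falling by more than 50%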;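 note: 0% = DMSO wells and 100% = triacsin C control wells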
CHT block = inhibitors of human choline transporter CHT; B-score at 10 µM; High affinity choline transporter 1 (Homo sapiens), Q9GZV3; hit rate 0.86% among 310,000; CHT-expressing cells, membrane potential dye, choline response; hits give low values;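 active = B-score over 3 SD under the library average, and starting fluorescence ratio not unusually high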;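 note: choline stimulus applied at its EC90 after an EC20 pre-addition; B-score computed on integrated fluorescence ratio after choline addition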
Target sequence (Q9GZV3 whole entry, looked up): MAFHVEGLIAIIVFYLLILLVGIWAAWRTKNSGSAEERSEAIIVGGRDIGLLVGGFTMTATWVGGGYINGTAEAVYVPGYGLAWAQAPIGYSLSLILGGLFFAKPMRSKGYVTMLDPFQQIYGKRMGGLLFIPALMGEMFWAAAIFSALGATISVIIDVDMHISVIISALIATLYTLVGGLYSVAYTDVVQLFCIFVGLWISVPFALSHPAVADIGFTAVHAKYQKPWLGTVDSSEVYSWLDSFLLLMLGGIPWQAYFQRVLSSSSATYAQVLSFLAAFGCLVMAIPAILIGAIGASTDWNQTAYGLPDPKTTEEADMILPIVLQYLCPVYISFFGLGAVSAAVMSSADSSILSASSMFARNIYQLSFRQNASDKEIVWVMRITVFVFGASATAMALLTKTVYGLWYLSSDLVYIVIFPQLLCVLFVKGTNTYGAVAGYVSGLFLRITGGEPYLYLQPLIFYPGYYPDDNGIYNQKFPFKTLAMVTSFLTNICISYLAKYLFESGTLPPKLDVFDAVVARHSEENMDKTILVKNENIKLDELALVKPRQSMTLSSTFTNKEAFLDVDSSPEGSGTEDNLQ
CHT allo act = CHT positive allosteric modulators, primary screen, cell-based, membrane potential dye, choline EC20; CHT-expressing cells; hits give high values; LV-AA mutant CHT in HEK293 cells; B-score at 10 µM; hit rate 0.49% among 310,000; AID 488977, 2010;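 active = initial fluorescence not abnormally high and integrated response B-score, plate-corrected, over 3 SD above library mean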
beta cell repl = inducers of MIN6 beta-cell proliferation, primary screen, ATP luminescence, uHTS. MIN6 cells proliferation, ATPlite luminescence, 48 h; cells starved in 0.2% serum; 100% = growth in 10% serum. proliferation, % at 10 µM. hit rate 0.29% among 330,000;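 active = compounds whose signal lies at least 3.5 SD above the mean of all wells on their plate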;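 note: 0% = DMSO-treated cells in low-serum medium and 100% = 10% serum control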
CHT inh conf = CHT inhibitors, confirmation, cell-based, membrane potential dye, duplicate; CHT-expressing cells, choline membrane potential dye; LV-to-AA substituted CHT, HEK293 cells; shares compounds with CHT block; CHT activity remaining % of control (hits give low values), % at 10 µM; hit rate 70% among 2,400;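 active = choline transporter activity left, mean of duplicates at 10 µM, below buffer-only control mean minus 3 SD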;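 note: depolarization triggered by choline at its EC90 following an EC20 pre-addition; 0% = hemicholinium-3 full block and 100% = buffer-only control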
HEK293 MPD ctr = membrane potential effects in parental HEK293, counter-screen for CHT inhibitor project, cell-based, membrane potential dye | shares compounds with CHT block | choline response; active = decrease or increase beyond buffer ±3SD | membrane potential ratio readout (active if shifted either direction beyond buffer ±3SD; no single direction) at 10 µM | hit rate 4% among 2,400 | AID 493222, 2011;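 note: parental cells lack the transporter so any hit is non-specific; ratio is peak minus trough fluorescence over baseline after EC90 choline challenge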
* marks the source's active call; other numbers are inactive results; i = inactive; / = no result given. This is a sample that favours compounds with a hit; in the whole collection about 1.7% have one here.

SMILES | TAG inh | CHT block | CHT allo act | beta cell repl | CHT inh conf | HEK293 MPD ctr
CC1(C(=O)NC(=S)NNC(=O)c2ccncc2)CCCCC1 | 3 | i | i | 0 | / | /
CCC(=O)N1CCc2cc(Br)cc(S(=O)(=O)NC3CCN(Cc4ccccc4)CC3)c21 | / | -9* | i | -2 | 38%* | 3.2*
C=CCN1CCN(C(CCC)c2nnnn2Cc2ccco2)CC1 (centres undefined) | 3 | i | i | 3 | / | /
Cn1c(=N)n(CC(=O)c2ccccc2)c2ccccc21 | 10 | i | i | -3 | / | /
COC(=O)c1sc(NC(=S)NNC(=O)c2c(Br)c(C)nn2C)c(C(=O)OC)c1C | 0 | -5.6* | i | -3 | i | i
CN1CCN(CC(=O)Nc2nc(-c3c[nH]c4ccccc34)cs2)CC1 | 30 | -5.4* | i | -4 | 64%* | i
CS(=O)(=O)Nc1ccccc1C(=O)NCCSc1ccccc1 | 5 | -6.5* | i | -2 | 71%* | i
O=C(CCc1ccccc1)c1c(O)cc(O)cc1O | / | -7.9* | i | 0 | 40%* | i
O=C(c1cc(-c2ccncc2)nc2ccc(Cl)cc12)N1CCN(Cc2ccc3c(c2)OCO3)CC1 | 23 | i | i | -1 | / | /
O=C(N/N=C/c1ccc2c(c1)OCO2)c1cc(-c2ccccc2Cl)nc2ccccc12 | / | i | i | -1 | / | /
N#Cc1ccccc1COC(=O)c1cccnc1N | -9 | -5.7* | i | 4 | 65%* | i
Cc1cc(CN(C)C(=O)c2cc(COc3ccc(F)cc3Cl)on2)n[nH]1 | 1 | -6* | i | 2 | 55%* | i
Cc1nn(-c2ccccc2)c2[nH]c(=O)cc(C(F)(F)F)c12 | / | -5.2* | i | 0 | 37%* | i
NC(=O)CC(NSc1ccccc1[N+](=O)[O-])C(=O)O (centres undefined) | / | i | i | -6 | / | /
COc1ccc(NC(=O)COC(=O)c2cc([N+](=O)[O-])ccc2N2CCOCC2)cc1 | -9 | i | i | -3 | / | /
Cc1cc(C)cc(OCC(O)CN2CCC(CN3C(=O)c4cccc5cccc(c45)C3=O)CC2)c1 (centres undefined) | -1 | -5.5* | i | -6 | 58%* | i
CCOC(=O)c1cnc2c(Cl)cc(Cl)cc2c1NCCOCCO | / | -10* | i | -3 | 34%* | i
O=C1c2ccccc2-c2cccnc21 | / | -6.8* | i | 0 | 37%* | i
CCCCN(C(=O)C1CC(=O)N(c2ccc(CC)cc2)C1)c1c(N)n(CCC)c(=O)[nH]c1=O (centres undefined) | 19 | / | / | 0 | / | /
O=C(OCc1ccccc1)N1CCCC1/C=C/CN1CCOCC1 (centres undefined) | / | i | i | 0 | / | /
COc1cccc(NC(=O)CSc2nc(C3CC3)nc3ccccc23)c1 | / | i | i | 0 | / | /
Cc1cc(NC2CCCCC2)nc(N2CCOCC2)n1 | / | i | i | -3 | / | /
CCc1ccc(N=c2c([N+](=O)[O-])nn(-c3ccc4c(c3)OCCO4)n2O)cc1 | 3 | -6.3* | i | -5 | 69%* | i
CCN(CC(=O)Nc1ccc(NC(C)=O)cc1)C(=O)c1cccc(S(=O)(=O)N2c3ccccc3CC2C)c1 (centres undefined) | -9 | i | i | 0 | / | /
COCCCn1c(-c2ccsc2)nc2c1c(=O)[nH]c(=O)n2Cc1ccccc1 | -3 | i | i | -1 | / | /
C=CCOc1ccccc1CNCc1ccc(F)cc1 | 3 | -7.5* | i | 4 | 26%* | -14*
O=C(NC1CCCCC1)c1ccc(OC2CCN(Cc3ccccn3)CC2)cc1 | -4 | -13* | i | -2 | -6.3%* | i
CCc1oc(C(=O)O)cc1COC | 2 | -11* | i | -1 | i | i
Cc1ccccc1-c1nnc(SCC(=O)N(C)c2c(N)n(Cc3ccccc3)c(=O)[nH]c2=O)n1C | -5 | i | i | -1 | / | /
CC(NC(=O)Cc1ccc(S(=O)(=O)N2CCOCC2)s1)c1ccc(Cl)c(Cl)c1 (centres undefined) | 5 | -7.1* | i | -5 | 57%* | i
